{"source": "PubChem BioAssay AID2280", "about": "(The Scripps Research Institute Molecular Screening Center, 2010)", "note": "Screen size: about 320,000 compounds; about 1,400 (0.44%) were called active.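 Rule for the calls: active = percent inhibition above a per-plate cutoff, the plate mean of test compounds plus 3 SD (cut at about 30% in these data); inactive = the rest.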 The entries come from a sample that favours actives as a whole.", "data": [{"molecular_target": "Female germline-specific tumor suppressor gld-1 (Caenorhabditis elegans) (UniProt Q17339)", "sequence (Q17339 whole entry, looked up)": "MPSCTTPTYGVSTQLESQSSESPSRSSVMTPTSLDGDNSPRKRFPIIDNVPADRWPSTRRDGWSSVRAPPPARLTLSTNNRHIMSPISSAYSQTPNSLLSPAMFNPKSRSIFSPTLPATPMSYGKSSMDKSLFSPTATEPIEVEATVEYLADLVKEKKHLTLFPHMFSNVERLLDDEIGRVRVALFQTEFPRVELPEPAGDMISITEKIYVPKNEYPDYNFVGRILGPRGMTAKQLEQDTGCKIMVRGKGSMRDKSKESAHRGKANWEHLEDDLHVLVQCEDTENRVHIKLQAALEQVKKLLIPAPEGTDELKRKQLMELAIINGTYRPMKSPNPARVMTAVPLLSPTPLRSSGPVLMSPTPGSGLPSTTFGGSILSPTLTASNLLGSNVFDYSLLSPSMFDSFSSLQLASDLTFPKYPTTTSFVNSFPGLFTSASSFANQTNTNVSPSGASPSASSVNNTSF", "assay": "GLD-1/TGE RNA complex disruptors, primary screen, biochemical, fluorescence polarization (AID 2280);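 note: 0% = DMSO wells with GLD-1 and probe and 100% = wells lacking GLD-1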", "details": "purified GLD-1 + fluorescein TGE RNA, at 5.96 µM, active compounds read high", "values": [{"molecule": "O=C(COC(=O)[C@H](Cc1ccccc1)NC(=O)c1cccs1)Nc1cc(F)ccc1F", "inhibition": "8.92% (inactive)"}, {"molecule": "CNC(=S)NNC(=O)c1oc2nc(-c3ccccc3)cc(-c3ccco3)c2c1N", "inhibition": "38.9% (active)"}, {"molecule": "COC(=O)C1=CN(Cc2ccc(OC)cc2)C=C(C(=O)OC)C1c1ccc(O)c(OC)c1", "inhibition": "4.18% (inactive)"}, {"molecule": "O=C1c2ccccc2C(=O)c2c1cccc2N1CCN(C/C=C/c2ccccc2)CC1", "inhibition": "9.38% (inactive)"}, {"molecule": "COc1ncnc2c1N=C1CC(C)(C)CC(N)=C1S2", "inhibition": "112% (active)"}, {"molecule": "CCOC(=O)c1cccc(NC(=O)CN2C(=O)C3CC=CCC3C2=O)c1", "note": "(stereo not given)", "inhibition": "4.12% (inactive)"}, {"molecule": "CCOc1cc(/C=C2/C(=N)N3OC(C)=CC3=NC2=O)ccc1OC", "inhibition": "-3.88% (inactive)"}, {"molecule": "COc1cccc(-n2c(SCC(=O)NC3CCS(=O)(=O)C3)nc3ccccc3c2=O)c1", "note": "(stereo not given)", "inhibition": "1.53% (inactive)"}, {"molecule": "COc1cc(N2CCCC2)c(OC)cc1/C=C(/C#N)c1cccc(Br)c1", "inhibition": "-45.9% (inactive)"}, {"molecule": "CC(NC(=O)c1ccco1)c1ccc2c(c1)OCO2", "note": "(stereo not given)", "inhibition": "-0.47% (inactive)"}, {"molecule": "CCOC(=O)c1ccccc1CN1C(=O)c2ccccc2S1(=O)=O", "inhibition": "1.98% (inactive)"}, {"molecule": "C[C@@H]1CC[C@@]2(OC1)O[C@H]1C[C@H]3[C@@H]4CC=C5C[C@@H](O)[C@H](O)C[C@]5(C)C4CC[C@]3(C)[C@H]1[C@@H]2C", "note": "(stereo not given in full)", "inhibition": "-7.94% (inactive)"}, {"molecule": "O=C(NC1CCCC1)C(=O)c1c[nH]c2ccccc12", "inhibition": "6.85% (inactive)"}, {"molecule": "CCOC(=O)C(Cc1ccccc1)NC(=O)CCC(=O)c1ccc(OC)cc1", "note": "(stereo not given)", "inhibition": "2.6% (inactive)"}, {"molecule": "Cc1ccc(S(=O)(=O)N2CCOCC2)cc1C(=O)OC1CCCCC1=O", "note": "(stereo not given)", "inhibition": "-3.51% (inactive)"}, {"molecule": "CCCn1c(C(C)Nc2nc(-c3ccc(C)cc3)cs2)nc2cc(Cl)c(N3CCCCC3)cc21", "note": "(stereo not given)", "inhibition": "2.12% (inactive)"}, {"molecule": "COCCNC(=O)Nc1ccc2nc(-c3ccco3)c(-c3ccco3)nc2c1", "inhibition": "69.3% (active)"}, {"molecule": "CN1c2ccc(C=O)c3c(C=O)ccc(c23)N(C)C1(C)C", "inhibition": "134% (active)"}, {"molecule": "Cc1cnc(CN(C)C(=O)CC2C(=O)NCCN2Cc2cccc(F)c2F)[nH]1", "note": "(stereo not given)", "inhibition": "9.56% (inactive)"}, {"molecule": "C=CCC(NC(=O)Cc1ccccc1)C(=O)NCCC", "note": "(stereo not given)", "inhibition": "-2.12% (inactive)"}, {"molecule": "Cc1cc(C)c(S(=O)(=O)c2cc(F)ccc2C)c(=O)[nH]1", "inhibition": "-0.88% (inactive)"}, {"molecule": "COc1ccc(OCCCC(=O)Nc2cccc(S(=O)(=O)N3CCCCCC3)c2)cc1", "inhibition": "6.95% (inactive)"}, {"molecule": "Cc1ccc(NC(=O)c2ccc(Cl)nc2)cc1S(=O)(=O)N1CCOCC1", "inhibition": "-0.28% (inactive)"}, {"molecule": "Cc1cccc(N=Nc2c(O)[nH]c3ccc(F)cc23)c1", "inhibition": "67.5% (active)"}, {"molecule": "COc1ccc(/C=C/C(=O)c2cc(Br)ccc(=O)c2O)cc1", "inhibition": "-9.08% (inactive)"}, {"molecule": "O=C1c2ccccc2C(=O)c2c1cccc2N1CCN(Cc2ccccc2)CC1", "inhibition": "0.8% (inactive)"}, {"molecule": "N#C[C@]1(S(=O)(=O)c2ccccc2)C[C@@H]2ON=C(c3cccc(Br)c3)[C@@H]2C1", "inhibition": "-1.68% (inactive)"}, {"molecule": "O=C(COC(=O)c1ccccc1C(=O)N1CCN(c2ccccc2)CC1)NCc1ccccc1", "inhibition": "55.9% (active)"}, {"molecule": "O=[N+]([O-])c1cc(S(=O)(=O)Nc2cccc(Cl)c2)ccc1N=Nc1c(O)[nH]c2ccccc12", "inhibition": "0.17% (inactive)"}, {"molecule": "O=C(CN1CCOC1=O)N1CCCC(Nc2ccc(F)c(F)c2)C1", "note": "(stereo not given)", "inhibition": "-0.97% (inactive)"}, {"molecule": "CC(C)N(C(=O)COC(=O)c1ccccc1C(=O)N1CCN(c2ccc(F)cc2)CC1)C(C)C", "inhibition": "6.66% (inactive)"}, {"molecule": "COc1ccccc1CNC(=O)c1ccc(Cl)c(S(=O)(=O)N2CCCC2)c1", "inhibition": "0.54% (inactive)"}, {"molecule": "C=CC[n+]1c(-c2ccc(C)cc2)csc1NNC(=O)Nc1ccccc1", "inhibition": "-11.8% (inactive)"}, {"molecule": "CSc1ccc(S(=O)(=O)N2CCC(C(=O)NCc3ccncc3)CC2)cc1", "inhibition": "-3.16% (inactive)"}, {"molecule": "O=C1c2ccccc2C(=O)c2c1cccc2N1CCN(CCO)CC1", "inhibition": "48.6% (active)"}, {"molecule": "CC(C)(C)C(=O)CSc1ccc(S(=O)(=O)N2CCCC2)cn1", "inhibition": "4.63% (inactive)"}, {"molecule": "C/C(=N\\N=C(N)N)c1ccc(Cl)cc1", "inhibition": "-0.39% (inactive)"}, {"molecule": "O=C(c1cc(COc2ccc(F)cc2F)on1)N1CCOCC1", "inhibition": "-0.95% (inactive)"}, {"molecule": "COc1ccc2[nH]c(C)c(CCN(Cc3cccs3)C(=S)Nc3ccccc3OC)c2c1", "inhibition": "50% (active)"}, {"molecule": "NC(=O)c1ccc(-c2csnn2)cc1", "inhibition": "-0.25% (inactive)"}, {"molecule": "CCCCN(C(=O)CSCC(=O)Nc1ccc(OC)cc1)c1c(N)n(CCC)c(=O)[nH]c1=O", "inhibition": "4.96% (inactive)"}, {"molecule": "CN(C)/C=C(/C(=O)c1ccc(F)cc1)S(=O)(=O)c1ccc(F)cc1", "inhibition": "3.44% (inactive)"}, {"molecule": "Cc1cc2nc3c(=O)n(Cc4ccccc4)c(=O)[nH]c3nc2cc1N", "inhibition": "190% (active)"}, {"molecule": "Cc1ccccc1Nc1nc(N)nc(CN2CCN(c3ccccn3)CC2)n1", "inhibition": "2.81% (inactive)"}, {"molecule": "COC(=O)CSc1nc2ccccc2c(=O)n1Cc1ccccc1", "inhibition": "-3.39% (inactive)"}, {"molecule": "COc1ccc(Nc2cc(Cl)ccc2C(=O)O)cn1", "inhibition": "66.1% (active)"}, {"molecule": "CC(C)n1cnc2c(NCc3ccccc3)cc(N[C@@H](CO)Cc3ccccc3)cc21", "inhibition": "43.8% (active)"}, {"molecule": "O=C(O)c1ccc2c3c(cccc13)C(=O)N(OS(=O)(=O)c1ccccc1)C2=O", "inhibition": "13.8% (inactive)"}, {"molecule": "CC1(C)CCc2nc(SCc3ccccc3)c(C#N)cc2C1", "inhibition": "6.74% (inactive)"}, {"molecule": "O=C(c1cc(=O)c2ccccc2o1)N1CCN(c2ccccc2)CC1", "inhibition": "-3.54% (inactive)"}, {"molecule": "COC(=O)c1sc(-c2ccc(C(C)(C)C)cc2)cc1NC(=O)/C=C/C(=O)O", "inhibition": "-0.27% (inactive)"}, {"molecule": "CS(=O)(=O)c1ccc(C(=O)NNC(=O)c2cccs2)cc1", "inhibition": "1.25% (inactive)"}, {"molecule": "O=c1[nH]cccc1-c1nc2ccccc2n1Cc1ccc(Cl)cc1", "inhibition": "45% (active)"}, {"molecule": "CCOC(=O)CN(C)S(=O)(=O)c1ccc(-c2cc(C(=O)OC)sc2C(F)(F)F)cc1", "inhibition": "9.97% (inactive)"}, {"molecule": "COCCn1c(N)c(NCc2ccccc2)c(=O)[nH]c1=O", "inhibition": "94.7% (active)"}, {"molecule": "Cc1cccc(OCC(=O)NCC(=O)N/N=C/c2ccc(N(C)C)cc2)c1", "inhibition": "1.86% (inactive)"}, {"molecule": "Cc1cc2ccccc2n1CCNC(=O)COc1ccc2ccccc2c1", "inhibition": "7.21% (inactive)"}, {"molecule": "Oc1[nH]c2ccc(Br)cc2c1N=Nc1nn[nH]n1", "inhibition": "9.48% (inactive)"}, {"molecule": "Oc1ccc(-c2onc3ccc(Cl)cc23)cc1", "inhibition": "8.29% (inactive)"}, {"molecule": "Cc1ccc(C)c(S(=O)(=O)N2CCN(C(=O)Nc3ccccc3)CC2)c1", "inhibition": "34.2% (active)"}, {"molecule": "CCN(C[C@H]1N[C@@](CC)(C(=O)OC)[C@H]2C(=O)N(Cc3ccccc3)C(=O)[C@@H]12)S(=O)(=O)c1ccc(C(F)(F)F)cc1", "inhibition": "7.64% (inactive)"}, {"molecule": "CCN(c1ccc2c(c1)OCO2)S(=O)(=O)c1cc(Br)cc2c1N(C(=O)C1CC1)CC2", "inhibition": "2.82% (inactive)"}, {"molecule": "N#CCCN(C(=O)COC(=O)c1ccc2c(c1)OCCO2)c1ccccc1", "inhibition": "0.3% (inactive)"}, {"molecule": "CC1CCCCC1NC(=O)COC(=O)Cc1ccc(Cl)cc1", "note": "(stereo not given)", "inhibition": "0.1% (inactive)"}, {"molecule": "Cc1ccccc1SCC(=O)OCC(=O)N1CC(=O)Nc2ccccc21", "inhibition": "1.92% (inactive)"}, {"molecule": "O=S(=O)(NCCCCCCNS(=O)(=O)c1c(F)cccc1F)c1ccc2c(c1)OCCO2", "inhibition": "-2.33% (inactive)"}, {"molecule": "Cc1ccc(NC(=O)C(C)c2cccc(C(=O)c3ccccc3)c2)cc1", "note": "(stereo not given)", "inhibition": "2.46% (inactive)"}, {"molecule": "CC(NC(=O)CSc1nc2c(cc1C#N)CN(C)CC2)c1ccccc1", "note": "(stereo not given)", "inhibition": "35.9% (active)"}, {"molecule": "Cc1cc(N2C(=O)C(O)=C(C(=O)c3ccc(C)o3)C2c2ccc(OCc3ccccc3)cc2)no1", "note": "(stereo not given)", "inhibition": "12.7% (inactive)"}, {"molecule": "Cc1ccccc1Nc1nc(N)nc(CSc2ccccc2)n1", "inhibition": "6.58% (inactive)"}, {"molecule": "CN(C)C=NC(=O)c1cccn1-c1ncc(C(F)(F)F)cc1Cl", "inhibition": "3.24% (inactive)"}, {"molecule": "Cc1nn(C)cc1C(=O)c1ccccc1", "inhibition": "1.39% (inactive)"}, {"molecule": "O=C(CN1CCN(Cc2ccc(F)cc2Cl)C1=O)NCc1cccs1", "inhibition": "5.83% (inactive)"}, {"molecule": "COc1ccc(CNC(=O)Cc2ccc(-c3ccccc3)cc2)cc1OC", "inhibition": "11.5% (inactive)"}, {"molecule": "CC1=C(C(=O)OCc2ccccc2)C(c2ccco2)n2ncnc2N1", "note": "(stereo not given)", "inhibition": "0.86% (inactive)"}, {"molecule": "COc1ccc(C)cc1NC(=S)Nc1ccccc1SC", "inhibition": "-6.51% (inactive)"}, {"molecule": "COC(=O)c1c(NC(=O)CN2CCN(S(=O)(=O)c3ccccc3[N+](=O)[O-])CC2)sc2c1CCC(C)C2", "note": "(stereo not given)", "inhibition": "1.69% (inactive)"}, {"molecule": "CCCCn1ccnc1C(=O)c1cccc(S(=O)(=O)N2c3ccccc3CC2C)c1", "note": "(stereo not given)", "inhibition": "0.24% (inactive)"}, {"molecule": "CCCCCCCCc1c(O)nc(-n2[nH]c(C)c(CCO)c2=O)[nH]c1=O", "inhibition": "3.56% (inactive)"}, {"molecule": "COC(=O)c1sccc1NN1C(=O)c2ccccc2C1=O", "inhibition": "4.27% (inactive)"}, {"molecule": "Cc1ccc(C)c(OCCC(=O)OCC(=O)N2CCN(c3ccccc3)CC2)c1", "inhibition": "-2.09% (inactive)"}, {"molecule": "O=c1cc(CO)oc(C(Nc2cccc(C(F)(F)F)c2)c2ccccn2)c1O", "note": "(stereo not given)", "inhibition": "75.6% (active)"}, {"molecule": "CC(C)[C@H](NC(=O)N1CCn2c1nc1ccccc12)C(=O)NC1CC1", "inhibition": "-3.08% (inactive)"}, {"molecule": "COc1ccc(OC)c(C(=O)c2ccc(C(=O)N3CCN(Cc4csc(C)n4)CC3)cc2)c1", "inhibition": "-0.78% (inactive)"}, {"molecule": "O=S(=O)(c1ccc(-c2ccno2)s1)N1CCCCC1", "inhibition": "0.96% (inactive)"}, {"molecule": "O=C1NC[C@@H](c2ccccc2)OC(=O)[C@H](Cc2ccc(F)cc2)CC/C=C/C[C@H]1CC(=O)N(CCO)Cc1ccccc1", "inhibition": "3.17% (inactive)"}, {"molecule": "Cc1ccc(N(Cc2cc(=O)[nH]c3ccccc23)C(=O)CCl)cc1", "inhibition": "0.28% (inactive)"}, {"molecule": "COc1ccc(Nc2ccc([N+](=O)[O-])cn2)cn1", "inhibition": "44.7% (active)"}, {"molecule": "CC(=O)Nc1ccccc1Sc1ccc2c3c(cccc13)C(=O)N(c1ccc(C)cc1)C2=O", "inhibition": "0.24% (inactive)"}, {"molecule": "O=S(=O)(NCc1cccnc1)c1ccc(Br)s1", "inhibition": "2.39% (inactive)"}]}]}
